A selection: hits, their analogues and other compounds. The true share with any hit is near 2.9%.
PP1 counter: PP1-alpha phosphatase inhibitors, primary screen, counter-screen for PP5 inhibitor project, biochemical, fluorescence, OMFP substrate, single point. inhibition, % at 6.7 µM. 320,000 tested, 0.9% active. purified PP1alpha;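 active = inhibition above the mean inhibition of all tested compounds plus 3 SD, computed separately for each screening campaign, cut at about 15% in these data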
Exocytosis inh: LAMP-1 surface exposure blockers, TALL-104 cells – cell-based, flow cytometry, MLPCN library, primary screen | TALL-104 LAMP-1 surface exposure; cells stimulated with thapsigargin and PMA | AID 651702, 2012 | inhibition, % at 10 µM | 360,000 tested, 0.66% active;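 active = inhibition above about 55%, limit read from the data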
GRK2 inh: compounds blocking aptamer binding on GRK2 – biochemical, human GRK2, bead flow cytometry, HTS, primary screen. FAM-aptamer displacement from GRK2. 330,000 tested, 0.59% active. AID 488847, 2010. inhibition of aptamer binding, % at 10 µM;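 active = inhibition of aptamer binding above 40%, roughly 3 SD of noise, on plates passing a quality check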;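 note: median bead fluorescence of bound FAM aptamer so fluorescent compounds give negative values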
B2AR ag: beta2AR agonists driving receptor internalization, primary screen, cell-based, FAP fluorogen, flow cytometry; Beta-2 adrenergic receptor (Homo sapiens), P07550; Am2.2-beta2AR cells; response, % (concentration not given with the values); 340,000 tested, 0.43% active;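 active = response above a set limit, near 3 SD of response in nonfluorescent compounds, cut at about 42% in these data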
NadD block: inhibitors of S. aureus NadD, primary screen, biochemical, colorimetric, uHTS; Nicotinate-nucleotide adenylyltransferase NadD (Staphylococcus aureus N315); purified NadD enzyme, colorimetric absorbance read-out; inhibition, % at 20 µM; 360,000 tested, 0.78% active; in the data active = inhibition above about 26%
PP1 confirm: PP1 phosphatase inhibitors, confirmation, biochemical, fluorescence, OMFP substrate, triplicate | shares compounds with PP1 counter | purified PP1alpha | inhibition, % at 6.7 µM | 1,900 tested, 52% active;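 active = mean PP1 inhibition above a set limit taken from the earlier primary screen, cut at about 15% in these data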
PP5 counter: PP5 phosphatase inhibition by PP1 hits, confirmation, counter-screen for PP1 inhibitor project, biochemical, fluorescence, triplicate; shares compounds with PP1 counter; purified PP5c, OMFP fluorescence; inhibition, % at 6.7 µM; 1,900 tested, 4% active; AID 2360, 2010;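 active = mean PP5 inhibition over triplicate wells above about 9.5% taken from the earlier PP1 screen, limit read from the data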
Target sequence (P53041 whole entry, looked up): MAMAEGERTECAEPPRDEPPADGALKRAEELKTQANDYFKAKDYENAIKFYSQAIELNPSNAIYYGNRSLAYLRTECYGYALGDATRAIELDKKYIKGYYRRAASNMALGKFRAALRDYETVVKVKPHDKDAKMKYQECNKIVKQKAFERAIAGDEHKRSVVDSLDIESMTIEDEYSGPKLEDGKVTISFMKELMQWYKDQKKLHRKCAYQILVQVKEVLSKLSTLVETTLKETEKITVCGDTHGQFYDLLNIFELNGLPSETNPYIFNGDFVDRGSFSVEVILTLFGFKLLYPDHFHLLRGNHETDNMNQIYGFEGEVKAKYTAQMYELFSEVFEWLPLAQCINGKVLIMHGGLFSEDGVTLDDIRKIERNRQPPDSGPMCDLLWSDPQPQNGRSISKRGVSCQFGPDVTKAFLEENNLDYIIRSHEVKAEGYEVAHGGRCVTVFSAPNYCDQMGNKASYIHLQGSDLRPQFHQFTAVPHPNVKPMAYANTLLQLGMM
* = called active by the depositor; / = no result shown.

SMILES	PP1 counter	Exocytosis inh	GRK2 inh	B2AR ag	NadD block	PP1 confirm	PP5 counter
COCc1ccc(-c2ccc3c(c2)c(C#Cc2ccsc2)c(-c2cc(OC)cc(OC)c2)n3C)cc1	9	19	0	-6	2	/	/
CCN(CC)c1ccc(/C=N/OCC(=O)Nc2cccc(C)c2)cc1	4	7	0	18	4	/	/
C[C@@H]1CN([C@@H](C)CO)C(=O)c2cc(NS(C)(=O)=O)ccc2O[C@@H](C)CCCCO[C@H]1CN(C)Cc1ccc2c(c1)OCO2	/	1	/	/	6	/	/
Cc1[nH][nH]c(=O)c1C(c1c(C)[nH][nH]c1=O)c1cn(Cc2ccc(Cl)c(Cl)c2)c2ccccc12	18*	3	0	38	37*	17*	24*
CC(=O)Oc1ccccc1Cn1c(C)c(C(=O)NCCC#N)sc1=O	/	6	/	/	-3	/	/
Cc1ccc(C(=O)Nc2nc(-c3ccccn3)cs2)s1	34*	2	4	12	1	32*	-1
Cc1ccc(NC(=O)CSc2nc(NS(=O)(=O)c3ccccc3)cc(=O)[nH]2)cc1	22*	2	0	-4	9	-1	-6
CC(=O)c1ccc2c(c1)C1C=CCC1C(C(=O)O)N2 (configuration not stated)	/	-2	/	6	19	/	/
CNC(=S)NCCc1cc2c(OC)ccc(OC)c2[nH]c1=O	-2	3	0	-5	-2	/	/
OC(c1ccc(CN2CCCCC2)cc1)c1ncc(-c2ccccc2)[nH]1 (configuration not stated)	/	0	/	/	4	/	/
C=C(C)COC(=O)C1CC2OC2CC1C(=O)OCC(=C)C (configuration not stated)	/	1	/	4	0	/	/
N=C1/C(=C\c2ccc(-c3cccc(C(=O)O)c3)o2)C(=O)N=C2SC=C(c3ccccc3)N12	45*	-1	2	19	49*	32*	-2
CC(=Cc1ccccc1)C=C1SC(=S)N(CCCC(=O)Nc2ccc(C(=O)O)c(O)c2)C1=O	/	3	/	/	19	/	/
O=C1c2ccc(Cl)cc2S(=O)(=O)c2cccc(C(=O)N3CCN(c4ncc(Br)cn4)CC3)c21	9	-3	1	1	12	/	/
O=C1N/C(=C/c2ccc(N3CCCC3)cc2)C(=O)N1c1ccccc1	23*	1	2	12	9	11	-3
O=C(CN(C(=O)CCC(=O)Nc1nccs1)c1ccc(F)cc1)NCc1ccccc1	3	-4	3	-1	-6	/	/
CCOC(=O)C1CCCN(C(=O)Cn2nc(C)n3c(cc4c(OC)cccc43)c2=O)C1 (configuration not stated)	-3	2	0	2	-2	/	/
CC1Cc2cc(/C(O)=C3/C(=O)C(=O)N(CCCn4ccnc4)C3c3ccc(Br)cc3)ccc2O1 (configuration not stated)	26*	-2	0	-8	18	31*	1
O=C1c2ccccc2C(=O)N1CCCCSc1nnc(-c2ccc(OC(F)F)cc2)o1	-2	3	0	1	-4	/	/
CC(=O)c1cccc(NC(=O)N[C@@H](CC(C)C)C(=O)O)c1	-2	-1	4	-6	8	/	/
O=S1(=O)CCOCCCN1Cc1ccccc1Br	0	-7	1	-3	-2	/	/
COc1ccc(N)c2c1C(=O)c1ccccc1C2=O	4	2	8	2	2	/	/
CCCC(=O)NC(c1ccc(Cl)cc1)c1ccc2cccnc2c1O (configuration not stated)	23*	7	2	11	-1	20*	-5
Cc1cccc(N2CSC3=C(C#N)C(c4ccc(C)o4)CC(=O)N3C2)c1 (configuration not stated)	20*	/	1	/	/	16*	3
O=C(Nc1ccccc1C(F)(F)F)c1cc(-c2ccccc2O)on1	16*	-1	0	-2	-1	/	/
SMILES	PP1 counter	Exocytosis inh	GRK2 inh	B2AR ag	NadD block	PP1 confirm	PP5 counter
Nc1nn2c(-c3ccccc3)cc(=O)[nH]c2c1N=Nc1ccc(O)cc1	28*	-6	6	-17	24	20*	1
C#CCn1c(=NC(=O)c2cc(Cl)sc2Cl)sc2cc(S(N)(=O)=O)ccc21	19*	-2	3	35	17	25*	-1
Cc1cc(N2C(=O)C(O)=C(C(=O)c3ccco3)C2c2ccc([N+](=O)[O-])cc2)no1 (configuration not stated)	4	-5	0	3	4	/	/
CCC(OC(C)=O)c1cc2c(cc1[N+](=O)[O-])OCCO2 (configuration not stated)	-2	-9	0	12	0	/	/
COc1ccc(C2/C(=C(\O)c3ccc4c(c3)OCCO4)C(=O)C(=O)N2c2nc(C)c(C(C)=O)s2)cc1 (configuration not stated)	19*	-5	11	-6	14	11	-6
COc1cccc(NC(=O)c2ccccc2N2C(=O)C3C4C=CC(C4)C3C2=O)c1 (configuration not stated)	-3	-1	0	-2	-3	/	/
Cc1ccc(C(NC(=O)C(C)C)c2cc([N+](=O)[O-])c3cccnc3c2O)cc1 (configuration not stated)	26*	2	1	-3	30	20*	-1
CC(C)C[C@@H](CN(C)N=O)N(C[C@H](Cc1ccccc1)N(CCc1ccccc1)N=O)N=O	7	-2	2	12	-13	/	/
O=c1c(C(c2ccccc2)c2c(O)sc3ccccc3c2=O)c(O)sc2ccccc12	25*	-2	4	-2	-2	31*	1

Assay outcomes as filed in PubChem.
